PPC-1+TRAIL kill: PPC-1 cancer cell killing with TRAIL present; PPC-1 cells + TRAIL, ATPLite viability luminescence; cell killing (% activity), % at 4 µM or 5 µM; 220,000 compounds, 0.41% hits; AID 1443;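 active = cell killing above 50% in the first pass at 4 µM, then a duplicate retest at 5 µM averaging 50% or more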;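 note: plate controls were cells with TRAIL plus DMSO for no effect and medium-only wells lacking cells for full effect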
SENP8 block-1: blocks human SENP8 cleavage of Nedd8 substrate | recombinant SENP8, Nedd8 substrate fluorescence | 360,000 compounds, 0.64% hits | Q96LD8 | inhibition, % at 20 µM; in the data active = inhibition mostly above about 40%, no sharp cut-off; inactive = mostly below about 27%
SENP6 block: inhibitors of human SENP6 protease. Q9GZR1. Recombinant SENP6 catalytic domain, aminoluciferin luminescence. inhibition, % at 10 µM. 330,000 compounds, 1.8% hits. AID 2599;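 active = inhibition above about 50% at the single tested dose, limit read from the data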;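 note: plate controls were DMSO wells with enzyme for no effect and DMSO wells lacking enzyme for full effect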
Target sequence (Q9GZR1 628-1112 limits assumed): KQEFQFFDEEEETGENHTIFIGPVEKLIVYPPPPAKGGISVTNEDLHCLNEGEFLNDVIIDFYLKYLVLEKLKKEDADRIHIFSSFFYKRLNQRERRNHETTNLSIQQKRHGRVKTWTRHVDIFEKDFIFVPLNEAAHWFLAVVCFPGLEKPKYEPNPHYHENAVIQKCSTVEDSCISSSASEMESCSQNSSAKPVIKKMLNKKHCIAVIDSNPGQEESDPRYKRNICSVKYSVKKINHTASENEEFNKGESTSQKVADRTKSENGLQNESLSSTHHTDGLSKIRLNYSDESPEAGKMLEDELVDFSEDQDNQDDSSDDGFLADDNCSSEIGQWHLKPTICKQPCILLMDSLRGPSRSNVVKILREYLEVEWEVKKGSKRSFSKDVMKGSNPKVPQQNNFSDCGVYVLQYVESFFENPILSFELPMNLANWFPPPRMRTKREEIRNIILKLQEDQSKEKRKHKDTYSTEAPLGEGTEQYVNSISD
SENP8 block-2: inhibitors of human SENP8 protease; Q96LD8; purified SENP8, Z-RLRGG-aminoluciferin cleavage, luminescence; inhibition, % at 10 µM; 330,000 compounds, 1.2% hits; in the data active = inhibition above about 50%
TRAIL sens C8: sensitizes caspase-8 expressing cells to TRAIL; NB7+C8 cells + TRAIL, ATPlite viability luminescence; inhibition (viability loss, TRAIL sensitization), % at 10 µM; 360,000 compounds, 1% hits; AID 624354;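 active = compounds causing at least 50% loss of cell viability in the single-dose screen, relative to plate controls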
SENP7 inh: SENP7 protease inhibition; Q9BQF6; recombinant SENP7, Z-RLRGG-aminoluciferin luminescence, 40 min; inhibition, % at 5 µM; 330,000 compounds, 1.5% hits; AID 434973;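 active = inhibition above about 50% at the single test dose, limit read from the data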;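 note: plate controls were DMSO with enzyme for no effect and no enzyme buffer wells for full effect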
* hit, by the source's call. An excerpt weighted towards active compounds, which were near 3% of everything screened.

For COc1ccc(Br)cc1CNc1ccc(O)cc1 the results were PPC-1+TRAIL kill 23.7, SENP8 block-1 60.9*, SENP6 block 6.4, SENP8 block-2 -5.7, TRAIL sens C8 6.5 and SENP7 inh 57.9*.
O=C1/C(=C\c2cc(Br)cc(Br)c2O)SC(=S)N1Cc1ccccc1 was read as SENP8 block-1 40.5*, SENP6 block 12.9, SENP8 block-2 3.6, TRAIL sens C8 27.0 and SENP7 inh -5.3.
Screening CCOC(=O)c1sc(N=NC2=C(O)CCCC2=O)c(C(=O)OCC)c1C returned PPC-1+TRAIL kill 25.2, SENP8 block-1 52.7*, SENP6 block 2.8, SENP8 block-2 -0.1, TRAIL sens C8 -8.5 and SENP7 inh 3.0.
Screening COc1ccc(NC(=O)c2ccccc2N2C(=O)C3C4C=CC(C5CC45)C3C2=O)c(OC)c1 (stereo unspecified) returned SENP8 block-1 4.6, SENP6 block -10.4, SENP8 block-2 -9.0, TRAIL sens C8 -14.2 and SENP7 inh -17.9.
For COc1cc2c(cc1OC)C(c1ccccc1)N(C(=O)CCl)CC2 (stereo unspecified) the results were PPC-1+TRAIL kill 10.7, SENP8 block-1 9.9, SENP6 block -18.8, SENP8 block-2 -4.9, TRAIL sens C8 85.8* and SENP7 inh 3.1.
For COc1ccc(S(N)(=O)=O)cc1C(=O)OCC(=O)Nc1sccc1C#N the results were SENP8 block-1 -5.2, SENP6 block -11.0, SENP8 block-2 -19.7, TRAIL sens C8 -1.6 and SENP7 inh -4.7.
For CC1CC(C)CN(C(=O)C2CCN(S(=O)(=O)c3c(Cl)cccc3Cl)CC2)C1 (stereo unspecified) the results were SENP8 block-1 0.7, SENP6 block -1.6, SENP8 block-2 6.9, TRAIL sens C8 -3.9 and SENP7 inh 1.8.
CCOC(=O)C1(C)CCCN(C(=O)c2ccccc2OC(F)(F)F)C1 (stereo unspecified) was read as SENP8 block-1 5.1 and TRAIL sens C8 -17.3.
`Cc1ccc(C(=O)NNCC(=O)Nc2ccc(Cl)cc2F)cc1` gave SENP8 block-1 14.5, SENP6 block -4.4, SENP8 block-2 -10.6, TRAIL sens C8 -19.3 and SENP7 inh -7.2.
For CCOCc1nc(N)nc(N)c1-c1cccc(Cl)c1 the results were SENP8 block-1 21.3 and TRAIL sens C8 56.4*.
`COCCn1c(/C=C/c2ccccc2)nc2ccccc21` gave PPC-1+TRAIL kill 42.0, SENP8 block-1 -480.2, SENP6 block -7.0, SENP8 block-2 36.7, TRAIL sens C8 41.3 and SENP7 inh 64.8*.
CCN(CC)S(=O)(=O)c1ccc2[nH]c(=O)cc(C(=O)NCC3CCCO3)c2c1 (stereo unspecified) was read as SENP8 block-1 -70.6, SENP6 block 11.9, SENP8 block-2 5.6, TRAIL sens C8 3.9 and SENP7 inh -0.2.
`O=[N+]([O-])c1cc(Cl)c2cccnc2c1O` gave PPC-1+TRAIL kill 15.8, SENP8 block-1 29.9, SENP6 block 0.9, SENP8 block-2 0.2, TRAIL sens C8 -1.2 and SENP7 inh 5.7.
`COc1ccc2cc1Oc1ccc(cc1)CC1c3c(cc(OC)c4c3Oc3cc5c(cc3O4)CCNC5C2)CCN1C` (stereo unspecified) gave PPC-1+TRAIL kill 23.3, SENP8 block-1 44.6*, SENP6 block -12.6, SENP8 block-2 -4.9, TRAIL sens C8 92.9* and SENP7 inh -12.0.
For Cc1noc(NS(=O)(=O)c2ccc(NC(=O)/C=C/c3ccccc3)cc2)c1C the results were SENP8 block-1 7.4, SENP6 block 2.5, SENP8 block-2 -1.1, TRAIL sens C8 -15.4 and SENP7 inh 8.0.
For COc1ccc(OCc2cc(C(=O)N3CCCC(O)C3)no2)c2ccccc12 (stereo unspecified) the results were SENP8 block-1 -24.8, SENP6 block 20.7, SENP8 block-2 1.3, TRAIL sens C8 19.2 and SENP7 inh 0.5.
For CN(C)c1ccc(CNc2nc3ccccc3s2)cc1 the results were SENP6 block 81.7*, SENP8 block-2 53.6* and SENP7 inh 95.2*.
For Cc1nn2c(N)c(-c3ccccc3)cnc2c1-c1ccc(Cl)cc1 the results were SENP8 block-1 -301.1, SENP6 block 2.0, SENP8 block-2 -1.1, TRAIL sens C8 5.5 and SENP7 inh 5.0.
For CC(/C=C/c1ccccc1)=N/NC(=O)c1cc([N+](=O)[O-])cc([N+](=O)[O-])c1 the results were PPC-1+TRAIL kill 27.1, SENP8 block-1 18.0 and TRAIL sens C8 52.0*.
`CCc1nc2ccc(C(=O)N3CCCC(C(N)=O)C3)cn2c1N(C=O)CC` (stereo unspecified) gave SENP8 block-1 -0.6 and TRAIL sens C8 2.6.
`CC(C)=CCC/C(C)=C/COc1ccc2ccc(=O)oc2c1` gave PPC-1+TRAIL kill -2.5, SENP8 block-1 -168.4, SENP6 block -15.0, SENP8 block-2 -15.5, TRAIL sens C8 1.8 and SENP7 inh 4.5.
O=c1[nH]c(S)c(/C=C2\C=Nc3ccccc32)s1 was read as PPC-1+TRAIL kill 18.2, SENP8 block-1 51.7*, SENP6 block 24.8, SENP8 block-2 11.2, TRAIL sens C8 -4.0 and SENP7 inh 10.6.
CC(C)Cn1c(O)c(/C=C2\C=NN=C2c2ccccc2)sc1=S was read as PPC-1+TRAIL kill -2.2, SENP8 block-1 40.4*, SENP6 block -20.4, SENP8 block-2 -9.3, TRAIL sens C8 -4.8 and SENP7 inh -1.0.
For CCc1ccc(/C=C2\SC(=S)N(CCCC(=O)N3CCN(C)CC3)C2=O)cc1 the results were SENP8 block-1 41.1* and TRAIL sens C8 86.9*.
CC(C)c1ccc(NC(=O)NCc2cccnc2)cc1 was read as SENP8 block-1 5.0, SENP6 block -8.6, SENP8 block-2 -2.4, TRAIL sens C8 -29.8 and SENP7 inh -1.6.
For COC1=CC(=O)c2ccccc2C1=O the results were SENP8 block-1 -220.6, SENP6 block 55.8*, SENP8 block-2 51.4*, TRAIL sens C8 88.1* and SENP7 inh 17.6.
For CCCCn1c(SCC(=O)Nc2nnc(CC)s2)nc2c1c(=O)n(C)c(=O)n2C the results were PPC-1+TRAIL kill 19.1, SENP8 block-1 16.3, SENP6 block 6.7, SENP8 block-2 -4.5, TRAIL sens C8 64.3* and SENP7 inh -4.3.
Screening O=C(Cc1ccccc1)NCC(=O)N/N=C/c1ccc([N+](=O)[O-])s1 returned SENP8 block-1 14.7, SENP6 block 38.8, SENP8 block-2 11.6, TRAIL sens C8 2.7 and SENP7 inh 9.6.
Screening CC(C)c1ccc2[nH]c(O)c(N=NC(=O)c3cccc(S(=O)(=O)Nc4ccc(Cl)cc4)c3)c2c1 returned PPC-1+TRAIL kill 4.7, SENP8 block-1 16.0, SENP6 block -5.7, SENP8 block-2 -0.6, TRAIL sens C8 19.8 and SENP7 inh -5.9.
